Reference: PubChem BioAssay (EPA / NIEHS)
Calls of active or inactive are those of the source. Rule for the calls: active = hit-call score of the fitted dose curve at least 0.9, where 1 is the maximum; inactive = score below 0.9.

Each compound was assayed on Pro-epidermal growth factor (Homo sapiens) (UniProt P01133) (assay: LTEA_HepaRG_EGF: Life Technologies and Expression Analysis (LTEA) Assay for Epidermal growth factor (EGF) using HepaRG (AID 2283489)). Conditions: mRNA level, 48 h; actives raise or lower the signal.
In short: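 qRT-PCR readout of EGF transcript after 48 h chemical exposure of HepaRG cells; eight concentrations from 100 uM down in half-log steps, duplicate wells, 0.5% DMSO vehicle. Bidirectional curve fitting against DMSO baseline.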

| Structure (SMILES) | outcome | AC50 |
| --- | --- | --- |
| CCOc1cc(C(C)(C)C)ccc1C1COC(c2c(F)cccc2F)=N1 (configuration not stated) | inactive | – |
| C=CCOC(=O)C(C)(C)OC(=O)c1cc(-n2c(=O)cc(C(F)(F)F)n(C)c2=O)ccc1Cl | inactive | – |
| Cc1c(COC(=O)[C@@H]2[C@H](/C=C(\Cl)C(F)(F)F)C2(C)C)cccc1-c1ccccc1 | inactive | – |
| CC(C)Oc1cccc(NC(=O)c2ccccc2C(F)(F)F)c1 | inactive | – |
| COCC(C)N(C(=O)CCl)c1c(C)csc1C (configuration not stated) | – | 50 µM (active) |
| CC1(C)CCC(=Cc2ccc(Cl)cc2)C1(O)Cn1cncn1 (configuration not stated) | inactive | – |
| CC(C)N1C(=O)N(c2ccccc2)CSC1=NC(C)(C)C | inactive | – |
